Source: PubChem BioAssay (Tox21)
Inconclusive results are not listed. A call without a number means that no potency is given here. Activity calls are given as the source filed them. Calls come from the whole dose curve; as a rule, active = well fitted cell-killing curve with a large enough effect in the repeat runs; inconclusive = weak or mixed curves, or effect the other way; inactive = no such curve, though single readings can be large or run the other way.

Assay: qHTS assay to identify small molecule antagonists of the peroxisome proliferator-activated receptor gamma (PPARg) signaling pathway - cell viability counter screen (AID 743194); note: nearly all actives have a fitted effect of over 55% in size
Settings: PPARg-bla HEK293H viability, CellTiter-Glo luminescence, 17 h, co-treated with 50 nM rosiglitazone; series mostly up to 62.6 µM
Outline: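 Viability was measured as CellTiter-Glo luminescence in GeneBLAzer PPARg UAS-bla HEK293H cells. These cells had been exposed 17 h at 37 C to compounds together with rosiglitazone at 50 nM final, with the beta-lactamase readout taken in the same wells.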

Row | SMILES | Potency
1 | CCCC(=O)OC(=O)CCC | inactive
2 | Nc1ccc(F)cc1 | inactive
3 | CC(C)CC(O)CC(C)C | inactive
4 | COC(=O)CC(C(C)=O)C(=O)OC (stereo not drawn) | inactive
5 | O=C(O)CCS | inactive
6 | N[C@@H](Cc1cc(I)c(O)c(I)c1)C(=O)O | inactive
7 | CC(CO)(CO)C(=O)O | inactive
8 | COC(C)(C)OC | inactive
9 | C[C@@H]1[C@H](O)[C@@H](C)/C=C/C=C\C=C\C=C\C=C\C=C\C=C\[C@H](O[C@@H]2O[C@H](C)[C@@H](O)[C@H](N)[C@@H]2O)C[C@@H]2O[C@](O)(C[C@@H](O)C[C@@H](O)[C@H](O)CC[C@@H](O)C[C@@H](O)CC(=O)O[C@H]1C)C[C@H](O)[C@H]2C(=O)O (stereo in doubt) | inactive
10 | CCCCCCCCCCCCCOS(=O)(=O)O | inactive
11 | CC(C)(C)NCC(O)COc1cccc2c1C[C@H](O)[C@H](O)C2 (stereo partly drawn) | inactive
12 | CC1CCc2nccnc21 (stereo not drawn) | inactive
13 | COc1ccc(CCN(C)CCCN2CCc3cc(OC)c(OC)cc3CC2=O)cc1OC | inactive
14 | COc1cc(NS(=O)(=O)c2ccc(N)cc2)nc(C)n1 | inactive
15 | CC(C)C(O)C(C)(C)CO (stereo not drawn) | inactive
16 | COc1ccc(-c2cc(C(F)F)nn2-c2ccc(S(N)(=O)=O)cc2)cc1F | inactive
17 | [Cl][Nd]([Cl])[Cl] | inactive
18 | CC(C)OC(=O)c1ccccc1C(=O)OC(C)C | inactive
19 | CCCCCCC(O)CCOC(C)=O (stereo not drawn) | inactive

Row | SMILES | Potency
20 | CCN(Cc1cccc(S(=O)(=O)O)c1)c1ccc(C(=C2C=CC(=[N+](CC)Cc3cccc(S(=O)(=O)O)c3)C=C2)c2ccccc2S(=O)(=O)[O-])cc1 | inactive
21 | Cc1cccc2sc(N)nc12 | inactive
22 | CCO[Si](C)(CCCOCC1CO1)OCC (stereo not drawn) | inactive
23 | Cc1ccc2c(c1)CCCN2 | inactive
24 | CC[C@H]1OC(=O)[C@H](C)[C@@H](O[C@H]2C[C@@](C)(OC)[C@@H](O)[C@H](C)O2)[C@H](C)[C@@H](O[C@@H]2O[C@H](C)C[C@H](N(C)C)[C@H]2O)[C@](C)(O)C[C@@H](C)/C(=N\OCOCCOC)[C@H](C)[C@@H](O)[C@]1(C)O | inactive
25 | Cc1c[nH]c2ccccc12 | inactive
26 | CCCCCCCCCCCCCOC(=O)CCSCCC(=O)OCCCCCCCCCCCCC | inactive
27 | Cc1cc(CCC(=O)OCCOCCOCCOC(=O)CCc2cc(C)c(O)c(C(C)(C)C)c2)cc(C(C)(C)C)c1O | inactive
28 | COC(CC(C)CCCC(C)(C)O)OC (stereo not drawn) | inactive
29 | CCSC(=O)N(CC)CC | inactive
30 | O=C(O)/C=C/c1ccc(O)c(O)c1 | inactive
31 | CSSc1ccoc1C | inactive
32 | CC(=O)OCC(=O)[C@@]1(OC(C)=O)[C@@H](C)C[C@H]2[C@@H]3C[C@H](F)C4=CC(=O)C=C[C@]4(C)[C@@]3(F)[C@@H](O)C[C@@]21C | inactive
33 | COc1cc(OC)c2ccc(=O)oc2c1 | inactive
34 | NC(=O)c1ccccc1[N+](=O)[O-] | inactive
35 | C=C(C)C(=O)OCCC(F)(F)C(F)(F)C(F)(F)C(F)(F)C(F)(F)C(F)(F)F | inactive
36 | CC(C)C1CCC(C(=O)N[C@H](Cc2ccccc2)C(=O)O)CC1 (stereo partly drawn) | inactive
37 | CC(=O)Oc1cccc(O)c1 | inactive
38 | CC[C@H]1OC(=O)[C@H](C)[C@@H](O[C@H]2C[C@@](C)(OC)[C@@H](O)[C@H](C)O2)[C@H](C)[C@@H](O[C@@H]2O[C@H](C)C[C@H](N(C)C)[C@H]2O)[C@](C)(O)C[C@@H](C)CN(C)[C@H](C)[C@@H](O)[C@]1(C)O | inactive
